Assay outcomes deposited in PubChem by several laboratories.
Compounds with a hit are over-represented: about 27% of the library has one in this group of screens.
CYP2C9 inh: human CYP2C9 inhibition. inhibition, % at 5 µM. CYP2C9 Supersomes, luciferin-H conversion, luminescence. P11712. 96,000 compounds, 20% hits;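 active = blocking of liver enzyme CYP2C9 beyond about 50% at 5 µM, limit read from the data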
Pyk2 oligo antag: Pyk2 (human) oligomerization antagonism | Q14289 | Q293 cells, Pyk2 FERM NanoBiT luminescence; stronger effect = lower value | z-score (the deposit names both 25 µM and 10 µM) | 99,000 compounds, 0.83% hits | AID 1347419;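 active = Z-score of -3 or lower, scaled per plate to the spread of control and sample wells; inactive = z-score above -3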;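 note: negative z-score means lost luminescence so less FERM oligomerization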
Target sequence (Q14289 whole entry, looked up): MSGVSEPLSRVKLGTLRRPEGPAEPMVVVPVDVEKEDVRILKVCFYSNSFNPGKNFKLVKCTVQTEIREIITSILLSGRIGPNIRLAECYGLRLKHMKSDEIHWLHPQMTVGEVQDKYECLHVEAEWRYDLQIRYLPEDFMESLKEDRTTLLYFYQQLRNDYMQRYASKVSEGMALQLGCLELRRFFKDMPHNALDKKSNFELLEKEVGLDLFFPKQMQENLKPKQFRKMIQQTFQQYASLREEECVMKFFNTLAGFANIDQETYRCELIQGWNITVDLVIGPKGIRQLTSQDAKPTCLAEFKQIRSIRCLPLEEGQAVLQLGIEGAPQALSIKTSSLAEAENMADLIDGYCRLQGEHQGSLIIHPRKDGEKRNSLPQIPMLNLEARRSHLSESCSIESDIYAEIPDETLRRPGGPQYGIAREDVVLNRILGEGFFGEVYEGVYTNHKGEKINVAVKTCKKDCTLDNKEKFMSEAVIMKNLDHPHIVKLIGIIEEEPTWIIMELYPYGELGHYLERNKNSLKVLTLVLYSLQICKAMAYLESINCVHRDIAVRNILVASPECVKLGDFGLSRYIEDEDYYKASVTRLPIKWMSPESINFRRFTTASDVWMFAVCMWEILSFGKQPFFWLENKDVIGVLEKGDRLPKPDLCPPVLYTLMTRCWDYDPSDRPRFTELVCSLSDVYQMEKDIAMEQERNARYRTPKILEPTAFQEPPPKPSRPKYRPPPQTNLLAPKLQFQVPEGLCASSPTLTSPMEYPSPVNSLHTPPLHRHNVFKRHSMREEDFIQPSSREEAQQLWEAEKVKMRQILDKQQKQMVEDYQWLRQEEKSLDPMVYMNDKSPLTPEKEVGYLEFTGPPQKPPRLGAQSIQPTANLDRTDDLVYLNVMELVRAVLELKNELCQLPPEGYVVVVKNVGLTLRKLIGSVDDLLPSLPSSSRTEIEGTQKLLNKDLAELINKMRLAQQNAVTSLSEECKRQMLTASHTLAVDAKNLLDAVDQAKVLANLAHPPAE
CYP2C19 act: cytochrome P450 2C19 (human) activation. recombinant CYP2C19, luciferin-H EGE luminescence; stronger effect = higher value; 0 = fully inhibited enzyme, 1 = untreated enzyme. activation factor at 5 µM. AID 1025. 96,000 tested, under 10 active;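 active = activation factor of at least 2 at 5 µM in the primary screen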
CYP2C19 inhib: human CYP2C19 inhibition; P33261; CYP2C19 Supersomes, luciferin-H EGE luminescence, 30 min; inhibition, % at 5 µM; 96,000 compounds, 21% hits; AID 778;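 active = CYP2C19 inhibition above a set limit at 5 µM in the primary screen, cut at about 50% in these data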
CYP2C9 act: activators of human CYP2C9; P11712; recombinant CYP2C9, luciferin-H conversion, luminescence; stronger effect = higher value; factor 1 = untreated enzyme, 0 = blocked; activation factor at 5 µM; 96,000 compounds, 1.4% hits;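 active = activation factor of 2 or more for CYP2C9 at a 5 µM dose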
Cav32 inh: inhibitors of human Cav3.2 T-type calcium channel | Cav3.2-expressing cells, Fluo-4 calcium fluorescence FDSS; stronger effect = lower value | B-score at 10 µM | 100,000 compounds, 4% hits | AID 449739;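 active = single-dose well whose peak fluorescence ratio is a statistical outlier from its plate by either plate-standardised score or position-corrected B-score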
Hits are given with their value; n = inactive; x = no result shown.

SMILES	CYP2C9 inh	Pyk2 oligo antag	CYP2C19 act	CYP2C19 inhib	CYP2C9 act	Cav32 inh
CC1CN(S(=O)(=O)c2cccc(C(=O)NCc3ccc4c(c3)OCO4)c2)CC(C)O1 (stereo not drawn)	n	n	n	n	n	n
CN(C)C(CNC(=O)c1cccc(S(=O)(=O)N2CC3(C)CC2CC(C)(C)C3)c1)c1ccco1 (stereo not drawn)	73	n	n	75	n	n
O=C(COC(=O)c1ccco1)NCc1cccs1	n	n	n	n	n	n
O=C(O)c1ccc(-c2ccccc2Cl)o1	x	n	x	x	x	n
Cc1cccc(S(=O)(=O)c2c(N)n(/N=C/c3ccco3)c3nc4ccccc4nc23)c1	86	n	n	61	n	n
CCc1nc(SCc2cccnc2)[nH]c(=O)c1C	82	n	n	n	n	n
COc1ccc(S(=O)(=O)N2CCC(C(=O)N3CCc4ccccc4C3)CC2)cc1	n	n	n	n	2.8	n
CCc1cc(=O)oc2cc(C)cc(OC(=O)c3ccco3)c12	n	n	n	66	n	n
Cc1cc(Cl)ccc1OCCCC(=O)NC1CCN(C)CC1	n	n	n	n	n	n
Cc1ccccc1NC(=O)CC1SCCNC1=O (stereo not drawn)	n	n	n	n	n	n
COc1cc(OC)cc(-n2nnnc2SCC(=O)NCc2ccc3c(c2)OCO3)c1	n	n	n	53.3	n	n
Cc1ccc(OCC(=O)NCc2cccs2)cc1	n	n	n	71	n	n
Cc1c(C(=O)Nc2ccncc2)oc2c1C(=O)CC(C)(C)C2	94	n	n	99	n	n
FC(F)(F)c1ccc(C2[C@H]3CN(Cc4cccnc4)[C@H](c4ccccc4)C34CC2(c2ccccc2)C4)cc1 (stereo partly drawn)	x	x	x	x	x	n
CC(Cc1ccccc1)C(=O)N[C@@H](CO)Cc1ccccc1 (stereo partly drawn)	x	x	x	x	x	n
O=C(CSCCSCC(=O)c1ccco1)c1ccco1	n	x	n	n	n	n
CN(C)S(=O)(=O)Nc1ccc(NS(=O)(=O)N(C)C)c(S(=O)(=O)c2ccccc2)c1	n	n	n	n	n	n
CCCc1cc2c(cc1NC(=O)c1ccc(C)cc1)OCO2	n	n	n	98	n	n
CC(C)Oc1nnnn1-c1ccccc1	63	n	n	n	n	n
CCOC(=O)CSc1nc2ccc(S(=O)(=O)N3CCOCC3)cc2[nH]1	n	n	n	n	n	n
CCSc1nnc(NC(=O)CSc2nc3c(c(=O)n2C)SC(C)C3)s1 (stereo not drawn)	62	n	n	n	n	n
Cc1onc(-c2ccccc2)c1-c1n[nH]c(=S)n1-c1ccccc1	x	n	x	x	x	n
Cc1csc(NC(=O)C2CCCN(S(=O)(=O)c3ccc(Br)s3)C2)n1 (stereo not drawn)	94	n	n	92	n	x
CCOc1ccc(Nc2ncnc3c2cnn3Cc2ccccc2)cc1	n	-3.1	n	n	n	n
Cc1c(C(=O)OC(C)C)[nH]c2c1C(=O)CCC2	n	n	n	n	n	n
SMILES	CYP2C9 inh	Pyk2 oligo antag	CYP2C19 act	CYP2C19 inhib	CYP2C9 act	Cav32 inh
O=C(CN1C(=O)c2cccc3cccc1c23)Nc1ccc2c(c1)OCO2	n	n	n	n	n	n
COc1ccc(OC)c(N(CC(=O)Nc2cccnc2)S(=O)(=O)c2ccccc2)c1	97.8	n	n	97.7	n	n
Cc1nc2ccc(S(=O)(=O)NCC(=O)N3CCCC(C)C3)cc2s1 (stereo not drawn)	n	n	n	n	n	n
CCOC(=O)c1cc(-c2ccccc2)sc1N	x	n	x	x	x	n
CO[C@@]1(NC(=O)CSCC#N)C(=O)N2C(C(=O)O)=C(CSc3nnnn3C)CS[C@@H]21	x	x	x	x	x	n
CN(Cc1cccs1)C(=O)COc1ccc(-c2nnco2)cc1	n	n	n	75	n	n
Cc1nnc(-c2cnn(-c3ccccc3)c2N)n1Cc1ccc(F)cc1	n	n	n	n	n	n
CCC(C)Nc1nc2c(c(=O)n(C)c(=O)n2C)n1Cc1ccc(F)cc1 (stereo not drawn)	n	n	n	n	n	n
COc1ccccc1/C=C/CN1CC(C)OC(C)C1 (stereo not drawn)	n	n	n	n	n	n
CCOC(=O)C1CCN(Cc2ccc(F)cc2)CC1	x	n	x	x	x	n
COc1ccc(-c2noc(CN3CCOCC3)n2)cc1OC	n	n	n	n	n	n
CC(NC(=O)c1cc2ccccc2o1)C(=O)O (stereo not drawn)	x	n	x	x	x	n
Cc1ccc(CCSc2ccc(C(C)C)cc2)cn1	x	n	x	x	x	x
C=CCOC(=O)C1=C(C)Nc2ncnn2C1c1cc(Br)ccc1F (stereo not drawn)	n	n	n	n	n	x
O=C(CCCN1C(=O)c2ccccc2C1=O)NC1=NCCS1	n	n	n	n	n	n
COc1ccc(-c2csc(/C(C#N)=C(\O)CSc3nccn3C)n2)cc1OC	68.7	n	n	n	n	n
O=c1c2ccccc2nc(SCc2ccc([N+](=O)[O-])cc2)n1-c1ccccc1	n	n	n	n	n	n
O=C(O)CCc1ccc(-c2ccc(Cl)cc2)n1CCC(=O)O	n	n	n	n	n	x
CCCn1c(SCC(=O)Nc2c(C)cccc2CC)nnc1C(C)C	n	n	n	n	n	n
CCN(CC)C(=O)c1cccc(-c2ccc(OC)cc2)c1	n	n	n	69	n	x
O=C(Nc1ccccc1)NC1(C(=O)NCc2cccs2)CCCCC1	63	n	n	n	n	n
Cc1cc2c(n1-c1ccc(Br)cc1)CC(C)(C)CC2=O	n	n	n	67	n	x
Cc1c(C(=O)O)c(-c2ccccc2)nn1-c1ccccc1	n	n	n	n	n	-4.3
Cc1cc(NC(=O)C2CC(=O)OC2c2ccccc2)no1 (stereo not drawn)	n	n	n	52.5	n	n
CC1Cc2nc(SCC(=O)Nc3nc4ccccc4s3)n(C)c(=O)c2S1 (stereo not drawn)	98	x	n	97	n	n
SMILES	CYP2C9 inh	Pyk2 oligo antag	CYP2C19 act	CYP2C19 inhib	CYP2C9 act	Cav32 inh
CN(C)S(=O)(=O)c1ccc2c(c1)C(CC(=O)O)NC2=O (stereo not drawn)	n	n	n	n	n	n
CCc1ccc(CNc2ccc(N3CCN(C(C)=O)CC3)cc2)cc1	n	n	n	56	n	n
CCOC(=O)c1c(-c2ccc(C)o2)csc1NC(=O)CSc1ncn[nH]1	85.3	n	n	61.0	n	n
CCOc1ccccc1NC(=O)c1cccc2c1C(=O)N(CCOC)C2	88	x	n	67	n	n
CC(NC(=O)CCOc1ccccc1)c1ccccc1 (stereo not drawn)	n	n	n	95	n	n
CC(C)CCn1c(SCc2ccc(Cl)cc2)nc2c1c(=O)[nH]c(=O)n2C	78.8	n	n	51.4	n	n
O=C(CCN1C(=O)COc2ccccc21)NCCN1CCOCC1	n	n	n	n	n	n
